Here are results for 15 compounds from PubChem BioAssay (NCI).

Compounds without any hit were thinned out: in the full panel of roughly 83,000, 20% have a hit.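 Activity criterion: percent growth below 10, measured after cells in 96-well plates were exposed to a single compound concentration for 48 hours.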 Unmarked numbers belong to inactive results. Activity calls are given as the source filed them.

Among the test systems are T-47D breast; BT-549 breast; MDA-MB-435 melanoma; SW-620 colon; MCF7 breast; HCT-116 colon; HCC-2998 colon; KM12 colon.
Assay in all cases: NCI-60 one-dose screen, 48 h (100 = growth as untreated, 0 = no growth, -100 = all killed)
What all share (details): 10 µM unless noted

On to `N#Cc1c(-c2cccc([N+](=O)[O-])c2)cc(-c2ccc(Nc3nc(Nc4ccc(F)cc4)nc(Nc4ccc(F)cc4)n3)cc2)nc1N`, for which the growth with T-47D breast was 115%; with BT-549 breast, 173%; in the experiment on MDA-MB-435 melanoma it was 112%; in the experiment on SW-620 colon it was 108%; with MCF7 breast, 291%; in the experiment on HCT-116 colon, 108%. In addition, the growth in the experiment on HCC-2998 colon was 113%; with KM12 colon, 114%.
For `COc1ccc(NC(=O)c2cccc(C3CCc4c(cc(OC)c(OC)c4OC)O3)c2)cc1` (stereo not given), the growth in the experiment on T-47D breast was 16%; in the experiment on BT-549 breast it was 25.9%; in the experiment on MDA-MB-435 melanoma, -10.5% (active); in the experiment with SW-620 colon, 29%; in the experiment with MCF7 breast, 11.3%; with HCT-116 colon, 14.6%. Also, the results for the growth in the experiment on HCC-2998 colon and in the experiment with KM12 colon were 50.7% and 18.2%, respectively.
As to `O=C(CCCCl)NNc1nccc(Nc2ccc(S(=O)(=O)Nc3ccncc3)cc2)n1`, the growth in the experiment with T-47D breast was 94.1%; with BT-549 breast, 120%; in the experiment with MDA-MB-435 melanoma, 107%; in the experiment with SW-620 colon, 113%; with MCF7 breast it was 93.4%; with HCT-116 colon it was 97.1%. For the same compound, the growth in the experiment with HCC-2998 colon was 103%; in the experiment on KM12 colon, 101%.
Take `CC(C)(CO)N(CCO)CCO`: the growth in the experiment with T-47D breast was 112%; in the experiment with BT-549 breast, 101%; in the experiment with MDA-MB-435 melanoma, 108%; in the experiment on SW-620 colon, 111%; in the experiment on MCF7 breast, 100%; with HCT-116 colon, 106%. The values for the growth with HCC-2998 colon and in the experiment on KM12 colon were 105% and 106%, respectively.
As to `N/C(=N\c1nc2ccccc2s1)NC(=NC1CCCCC1)NC1CCCCC1`, the growth in the experiment with T-47D breast is 13.2%; in the experiment with BT-549 breast, 47.6%; in the experiment on MDA-MB-435 melanoma, -33.7% (active); in the experiment on SW-620 colon, 0.593% (active); in the experiment on MCF7 breast, -42.4% (active); with HCT-116 colon, 0.368% (active). Further, the growth with HCC-2998 colon was -88.6% (active); in the experiment with KM12 colon, 27.5%.
For the compound `CCCCSCC(=O)c1ccccc1`, the growth with T-47D breast is 95.4%; in the experiment with BT-549 breast, 99.9%; in the experiment on MDA-MB-435 melanoma, 106%; with SW-620 colon it was 105%; with MCF7 breast, 98.2%; in the experiment on HCT-116 colon it was 95.2%. In addition, the growth in the experiment on HCC-2998 colon is 100%; in the experiment on KM12 colon it was 98.5%.
Turning to `COc1ccc(C2=NN(C(C)=O)C(c3ccc(Oc4ccnc5cc(Cl)ccc45)c(OC)c3)C2)cc1` (stereo not given), the growth is 16.2% in the experiment on T-47D breast; 79.5% in the experiment with BT-549 breast; 57% with MDA-MB-435 melanoma; 74.3% in the experiment with SW-620 colon; 37.6% in the experiment on MCF7 breast; 25% in the experiment on HCT-116 colon. The values for the growth with HCC-2998 colon and with KM12 colon were 57.2% and 72.9%, respectively.
Turning to `CN1CCN(c2ccc3c(c2)nc(NNC(=O)c2cnccn2)c2cccn23)CC1`, the growth is 37.9% in the experiment on T-47D breast; 41.2% in the experiment with BT-549 breast; 32.6% with MDA-MB-435 melanoma; 34.1% with SW-620 colon; 13.8% with MCF7 breast; 23.1% with HCT-116 colon. Besides, the growth in the experiment with HCC-2998 colon was 47.8%; in the experiment with KM12 colon, 19.3%.
For `COc1cc(C2Cc3ncccc3-c3[nH]c(=O)c4cccnc4c32)cc(OC)c1OC` (stereo not given), the growth in the experiment on T-47D breast is 45.6%; with BT-549 breast, 40.6%; with MDA-MB-435 melanoma it was -50.3% (active); with SW-620 colon, 26.7%; in the experiment with MCF7 breast, 16%; with HCT-116 colon, 13.8%. The figures for the growth in the experiment on HCC-2998 colon and with KM12 colon were 25.1% and 23%, respectively.
Regarding `C#CCOc1ccc2ncnc(Nc3cccc(NC(=O)CCl)c3)c2c1`, the growth with T-47D breast was 85.2%; with BT-549 breast it was 68.6%; in the experiment on MDA-MB-435 melanoma, 81.7%; with SW-620 colon, 33.5%; in the experiment with MCF7 breast it was 41.9%; with HCT-116 colon, 22.9%. For the same compound, the growth was 99.4% in the experiment with HCC-2998 colon and 71% in the experiment on KM12 colon.
With `CCN1C(=O)N(CC)C2C1NN=c1s/c(=C3\C(=O)N(CCc4ccccc4)c4ccccc43)c(=O)n12` (stereo not given), the growth with T-47D breast was 44.4%; in the experiment with BT-549 breast, 14.2%; in the experiment on MDA-MB-435 melanoma, -40.9% (active); with SW-620 colon, 23.1%; in the experiment on MCF7 breast it was 11.6%; with HCT-116 colon, 2.18% (active). In addition, the results for the growth in the experiment with HCC-2998 colon and in the experiment on KM12 colon were 13.2% and 13.9%, respectively.
`CC(=O)N/C(=C1/OC(C(O)C(O)C(O)CO)CN1C)[P+](c1ccccc1)(c1ccccc1)c1ccccc1` (stereo not given): the growth in the experiment on T-47D breast is 103%; in the experiment with BT-549 breast it was 102%; with MDA-MB-435 melanoma it was 103%; with SW-620 colon, 104%; with MCF7 breast, 92.8%; in the experiment on HCT-116 colon it was 100%. For the same compound, the growth in the experiment on HCC-2998 colon was 97.7%; with KM12 colon, 103%.
`CCn1cc(C(=O)N/N=C/c2ccc(Br)cc2)c(=O)c2cc(F)c(N3CCNC(C)C3)c(F)c21` (stereo not given): the growth in the experiment with T-47D breast is 64.1%; with BT-549 breast, 91.7%; with MDA-MB-435 melanoma it was 16.7%; with SW-620 colon it was -74.1% (active); in the experiment on MCF7 breast, -77.3% (active); with HCT-116 colon, 67.7%. In addition, the values for the growth with HCC-2998 colon and with KM12 colon were 25.9% and 47.9%, respectively.
In the case of `Cc1cscc(C)c1=S`, the growth in the experiment on T-47D breast was 96%; in the experiment with BT-549 breast it was 99.7%; in the experiment with MDA-MB-435 melanoma, 104%; in the experiment with SW-620 colon it was 50.5%; in the experiment with MCF7 breast, 59.4%; in the experiment on HCT-116 colon, 61.2%. For the same compound, the growth with HCC-2998 colon is 103%; in the experiment with KM12 colon it was 104%.
As to `O=C1NC(=Nc2ccc(O)cc2)S/C1=C\c1cccs1`, the growth in the experiment with T-47D breast is 32.5%; with BT-549 breast, 35.8%; in the experiment on MDA-MB-435 melanoma, -24.7% (active); with SW-620 colon, 27.2%; in the experiment with MCF7 breast, 11.8%; in the experiment on HCT-116 colon, 32.9%. The growth with HCC-2998 colon is 59%; in the experiment on KM12 colon it was 13.9%.
